TbREL1 primary – TbREL1 inhibition, primary screen; TbREL1 RNA ligation, FRET fluorescence; inhibition, % at 9.66 µM; 0.49% of 89,000 active; AID 1117264;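 active means inhibition above the mean inhibition across all screened compounds plus 3 SD, cut at about 11% in these data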;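 further: 0% = plate median of test wells and 100% = NSC42067 control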
Target sequence (P86926 whole entry, looked up): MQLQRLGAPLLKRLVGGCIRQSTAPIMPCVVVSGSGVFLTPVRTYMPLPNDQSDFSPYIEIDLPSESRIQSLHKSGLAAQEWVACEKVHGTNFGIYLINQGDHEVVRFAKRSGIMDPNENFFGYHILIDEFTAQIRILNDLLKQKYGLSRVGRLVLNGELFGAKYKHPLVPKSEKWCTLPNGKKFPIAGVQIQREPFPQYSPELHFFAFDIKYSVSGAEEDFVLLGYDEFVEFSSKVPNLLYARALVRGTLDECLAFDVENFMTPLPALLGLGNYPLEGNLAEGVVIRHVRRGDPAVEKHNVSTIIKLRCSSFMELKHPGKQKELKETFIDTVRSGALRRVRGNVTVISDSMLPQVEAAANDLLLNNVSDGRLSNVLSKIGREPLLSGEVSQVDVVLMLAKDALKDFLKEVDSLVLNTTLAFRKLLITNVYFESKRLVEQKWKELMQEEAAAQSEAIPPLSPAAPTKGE
TbREL1 confirm – TbREL1 inhibition, confirmation; shares compounds with TbREL1 primary; TbREL1 RNA ligation, FRET fluorescence; inhibition, % at 9.66 µM; 37% of 390 active; AID 1117282;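 active means mean inhibition across replicates above a set limit taken from the earlier primary screen, cut at about 11% in these data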;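 further: 0% = REL1 with substrate and DMSO and 100% = REL1 plus control inhibitor NSC42067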
Starred values were filed as active, the others as inactive. This is one part of a sample in which hits are shown more often than they occur.

SMILES | TbREL1 primary | others
CN1CCN(C2CCN(Cc3ccc(O)c4ncccc34)CC2)CC1 | 16.6* | TbREL1 confirm=8.0
O=C(c1cccnc1)N1CCN(C(=O)c2ccco2)CC1 | 1.6
COc1cc(-c2nnc(SCC(=O)NN=Cc3c[nH]c4ccccc34)n2-c2ccccc2)cc(OC)c1OC | -0.3
C=CCN(c1ccccc1)S(=O)(=O)c1cccc(C(=O)NC2CCC(O)CC2)c1 (configuration not stated) | -1.9
Nc1ccc(-c2nc3ccc(-c4nc5ccccc5o4)cc3[nH]2)cc1 | 2.9
COc1ccc2nc(C)cc(NCc3cccc(C(F)(F)F)c3)c2c1 | 12.6* | TbREL1 confirm=15.5*
Cc1nc(N/N=C/c2cccc(F)c2)cc(N2CCOCC2)n1 | 2.8
COC(=O)CCc1c[nH]c2ccc([N+](=O)[O-])cc12 | 4.1
O=C(Cn1nnc(-c2ccncc2)n1)Nc1ccc(Cl)cc1 | 0.1
Clc1ccc(-n2c(Cc3cccs3)nnc2SC/C=C/c2ccccc2)cc1 | 1.0
Cc1ccc(C(=O)C[n+]2cc(-c3ccc(C)cc3)n3c2CCCCC3)cc1 | 8.5
CC(C)Oc1cccc(-c2n[nH]c(=S)n2N=Cc2ccc(O)cc2O)c1 | -3.8
C=CCn1c(SCC(=O)O)nnc1-c1ccco1 | 1.1
C=CCN=C1NC(c2ccccc2)C(C(=O)OC)=C(C)N1Cc1ccccc1C(F)(F)F (configuration not stated) | 7.2
Cc1cc(C)n(CC(=O)N/N=C/c2ccc([N+](=O)[O-])s2)n1 | 1.5
CCN(CC)C(=O)C1=C(C)N(Cc2ccccc2)C(=O)C(CC(=O)NCCCN(C)C)C1 (configuration not stated) | 2.6
Cc1cc(C)c2sc(N(CCCN(C)C)C(=O)c3ccc(Br)s3)nc2c1 | 5.4
CCCCCC(=O)NC1CCCCN(Cc2ccccc2C)C1=O (configuration not stated) | -0.2
COC(=O)[C@]12C[C@H](CC(=O)NCc3cccc4ccccc34)C(=O)N(Cc3ccco3)C1=C[C@H](COCc1ccccc1)O[C@@H]2C | -4.4
CCN=C1NC(c2ccc(C(F)(F)F)cc2)C(C(=O)OC)=C(C)N1Cc1ccccc1C(F)(F)F (configuration not stated) | 11.4* | TbREL1 confirm=12.0*
O=C(Nc1nc2ncccn2c1-c1ccccc1)C1CC1 | 4.5
COC(=O)C1=C(C)N(C)C(=NCc2ccc(C(F)(F)F)cc2)NC1c1ccccc1C(F)(F)F (configuration not stated) | 10.0
CN(c1ccc(OCC(=O)Nc2ccc3[nH]c(=O)[nH]c3c2)cc1)S(=O)(=O)c1ccc(Cl)cc1 | 0.3
Nc1[nH]n(-c2ccccc2)c(=O)c1N=Nc1ccc(F)cc1 | 0.2

Bioassay records (PubChem)
